# About 410 targets per protein were measured; listed, in parts, are those with the strongest signals and a random draw of the rest.
# B1: CML1 (Coprinopsis cinerea) (protein)
# chain: MAIFHTGSELFIITRGPGKLTLLTWGGLNNLRSVIGAIPTENTGVTKWAVSFSHNYTRFSFIWEGQGEACYQIGNGLTRSPVGRSWSSSSTIHWGSSTVITEDVTSVVPGAVNRDKVTTAYALPDNL
# What was measured:
# Experiment in all cases: glycan array binding signal (z-score within array); higher = stronger binding
# Conditions in all cases: glycan notation: IUPAC condensed, linker removed
# [1] = target: GalNAc(b1-3)GalNAc
# Procedure, shortened: (§1)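 Glycan array data were curated from 3228 arrays in the Consortium for Functional Glycomics database and kept only where the protein sequence was available. Glycan names were converted to IUPAC-condensed notation, and columns mapping to the same glycan were averaged. The binding signal is a within-array Z-score, averaged across arrays of the same protein sequence at different concentrations or buffers and across linkers. Negative Z-scores can be read as non-binding.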
# [2] = target: GlcNAc(b1-3)Gal(b1-4)Glc
# Procedure, shortened: as §1
# [3] = target: GlcNAc(b1-3)Gal(b1-4)GlcNAc
# Procedure, shortened: as §1
# [4] = target: GlcNAc(b1-3)[GlcNAc(b1-6)]GalNAc
# Procedure, shortened: as §1
# [5] = target: Kdn(a2-3)Gal(b1-3)GlcNAc
# Procedure, shortened: as §1
# [6] = target: Man(a1-2)Man(a1-3)Man
# Procedure, shortened: as §1
# [7] = target: Neu5Ac(a2-3)Gal(b1-3)GalNAc(b1-3)Gal(a1-4)Gal(b1-4)Glc
# Procedure, shortened: as §1
# [8] = target: Neu5Ac(a2-3)Gal(b1-3)GlcNAc(b1-2)Man(a1-3)[Neu5Ac(a2-3)Gal(b1-3)GlcNAc(b1-2)Man(a1-6)]Man(b1-4)GlcNAc(b1-4)GlcNAc
# Procedure, shortened: as §1
# [9] = target: Neu5Ac(a2-3)Gal(b1-3)[Fuc(a1-4)]GlcNAc
# Procedure, shortened: as §1
# [10] = target: Neu5Ac(a2-3)Gal(b1-4)GlcNAc(b1-2)[Neu5Ac(a2-3)Gal(b1-4)GlcNAc(b1-4)]Man(a1-3)[GlcNAc(b1-4)][Neu5Ac(a2-3)Gal(b1-4)GlcNAc(b1-4)Man(a1-6)]Man(b1-4)GlcNAc(b1-4)GlcNAc
# Procedure, shortened: as §1
# [11] = target: Neu5Ac(a2-3)Gal(b1-4)GlcNAc(b1-3)Gal
# Procedure, shortened: as §1
# [12] = target: Neu5Ac(a2-3)Gal(b1-4)GlcNAc(b1-3)Gal(b1-4)GlcNAc(b1-2)Man(a1-3)[Neu5Ac(a2-3)Gal(b1-4)GlcNAc(b1-3)Gal(b1-4)GlcNAc(b1-2)Man(a1-6)]Man(b1-4)GlcNAc(b1-4)GlcNAc
# Procedure, shortened: as §1
# [13] = target: Neu5Ac(a2-3)Gal(b1-4)GlcNAc(b1-3)Gal(b1-4)GlcNAc(b1-3)GalNAc
# Procedure, shortened: as §1
# [14] = target: Neu5Ac(a2-3)Gal(b1-4)GlcNAc(b1-3)Gal(b1-4)[Fuc(a1-3)]GlcNAc
# Procedure, shortened: as §1
# [15] = target: Neu5Ac(a2-3)Gal(b1-4)[Fuc(a1-3)]GlcNAc(b1-3)Gal
# Procedure, shortened: as §1
# [16] = target: Neu5Ac(a2-3)Gal(b1-4)[Fuc(a1-3)]GlcNAc(b1-3)Gal(b1-4)GlcNAc
# Procedure, shortened: as §1
# [17] = target: Neu5Ac(a2-3)Gal(b1-4)[Fuc(a1-3)]GlcNAc6S
# Procedure, shortened: as §1
# [18] = target: Neu5Ac(a2-3)Gal6S(b1-4)GlcNAc
# Procedure, shortened: as §1
# [19] = target: Neu5Ac(a2-3)Gal6S(b1-4)[Fuc(a1-3)]GlcNAc
# Procedure, shortened: as §1
# [20] = target: Neu5Ac(a2-3)[GalNAc(b1-4)]Gal(b1-4)GlcNAc
# Procedure, shortened: as §1
# [21] = target: Neu5Ac(a2-6)Gal(b1-4)GlcNAc
# Procedure, shortened: as §1
# [22] = target: Neu5Ac(a2-6)Gal(b1-4)GlcNAc(b1-2)[Neu5Ac(a2-6)Gal(b1-4)GlcNAc(b1-4)]Man(a1-3)[GlcNAc(b1-4)][Neu5Ac(a2-6)Gal(b1-4)GlcNAc(b1-2)[Neu5Ac(a2-6)Gal(b1-4)GlcNAc(b1-6)]Man(a1-6)]Man(b1-4)GlcNAc(b1-4)GlcNAc
# Procedure, shortened: as §1
# [23] = target: Neu5Ac(a2-6)Gal(b1-4)GlcNAc(b1-3)Gal(b1-3)GlcNAc
# Procedure, shortened: as §1
# [24] = target: Neu5Ac(a2-6)Gal(b1-4)GlcNAc(b1-6)[Gal(b1-3)GlcNAc(b1-3)]Gal(b1-4)Glc
# Procedure, shortened: as §1
# [25] = target: Neu5Ac(a2-6)Gal(b1-4)GlcNAc6S
# Procedure, shortened: as §1
# [26] = target: Neu5Ac(a2-6)GalNAc
# Procedure, shortened: as §1
# [27] = target: Neu5Ac9Ac(a2-3)Gal(b1-4)GlcNAc
# Procedure, shortened: as §1
# [28] = target: Neu5Gc(b2-6)Gal(b1-4)GlcNAc
# Procedure, shortened: as §1
binder,measurement,setting,value
B1,glycan array binding signal (z-score),[1],-0.349
same,glycan array binding signal (z-score),[2],-0.323
same,glycan array binding signal (z-score),[3],-0.329
same,glycan array binding signal (z-score),[4],-0.329
same,glycan array binding signal (z-score),[5],-0.319
same,glycan array binding signal (z-score),[6],-0.348
same,glycan array binding signal (z-score),[7],-0.333
same,glycan array binding signal (z-score),[8],-0.355
same,glycan array binding signal (z-score),[9],4.64
same,glycan array binding signal (z-score),[10],-0.332
same,glycan array binding signal (z-score),[11],-0.3
same,glycan array binding signal (z-score),[12],-0.331
same,glycan array binding signal (z-score),[13],-0.342
same,glycan array binding signal (z-score),[14],-0.341
same,glycan array binding signal (z-score),[15],4.46
same,glycan array binding signal (z-score),[16],2.41
same,glycan array binding signal (z-score),[17],4.04
same,glycan array binding signal (z-score),[18],6.01
same,glycan array binding signal (z-score),[19],3.49
same,glycan array binding signal (z-score),[20],-0.353
same,glycan array binding signal (z-score),[21],-0.352
same,glycan array binding signal (z-score),[22],-0.321
same,glycan array binding signal (z-score),[23],-0.35
same,glycan array binding signal (z-score),[24],-0.355
same,glycan array binding signal (z-score),[25],-0.334
same,glycan array binding signal (z-score),[26],-0.331
same,glycan array binding signal (z-score),[27],-0.348
same,glycan array binding signal (z-score),[28],-0.339

# Reference: the supplement of paper PMC8728848
